Reference: PubChem BioAssay AID2314 (National Center for Advancing Translational Sciences (NCATS), 2010)
“And” between values parts separate entries of the source, which are not always exact repeats. Equal values may be shown once. The whole screen tested about 300,000 compounds, of which about 37,000 (12%) were called active. Only a selection was taken, and actives are over-represented in it overall. A number with no mark means an inactive call. Rule as the data show it: active = max response mostly above about 13% (no sharp cut-off); inactive = mostly below about 14%.

assay: Cycloheximide Counterscreen for Small Molecule Inhibitors of Shiga Toxin; settings: cell reporter, cycloheximide protein synthesis inhibition counterscreen; hits give high values; also: read at 38.3 µM for the half of the compounds with a filed dose; 0% is about no effect

SMILES	max response
CCCCOCCCNC(=O)c1ccccc1OCC	-1.45%
N#Cc1cccc(CN2CCC(=O)N(CCO)CC2)c1	-1.61%
O=C(Nc1ccccc1)c1ccc2c(c1)OCO2	29% (active)
CC(=O)Nc1ccc(Nc2c3ccccc3nc3ccccc23)cc1	-9.79%
COC(=O)c1ccc(NC(=O)CSc2nnc(CNc3ccc(OC)cc3)n2C)cc1	15.4% (active)
Cc1nc2ccc(NC(=O)C(F)(F)F)cc2o1	1.37%
Cc1ccc2nc(-c3ccncc3)cc(C(=O)Nc3ccc(OC(F)F)cc3)c2c1	-4.25%
Cc1cc(C)c(SCCc2ccncc2)c(C)c1	1.01%
CCCc1nc2scc(-c3ccc(C)cc3)c2c(=O)n1N	25.8%
COc1ccc(NC(=O)COC(=O)c2ccncc2)c(OC)c1	0.0404%
CC(=O)Oc1ccc(C(=O)Nc2nccs2)cc1	11.1%
CN(C(=O)CSc1nc(C2CC2)nc2ccccc12)c1nc(-c2ccccc2)cs1	4.58%
CCOc1cc(CNn2c(C)nnc2SCC(=O)NC(C)(C)C)ccc1OCC(=O)NC(C)(C)C	-1.88%
CCN(CC)C(=O)CSc1nc2ccccc2o1	21.2% (active)
Clc1ncn(CCOc2ccccc2)c1Cl	-2.48%
O=C(Nc1ccc(Br)cc1)c1cccc(NC(=O)C2C3CC4OC(=O)C2C4C3)c1 (stereo unspecified)	14%
CCOC(=O)C(=CNc1cccc(C)n1)C(=O)OCC	11.4%
Cc1cc(NC(=O)CCC(=O)N(Cc2ccccc2)C(C(=O)NC2CCCC2)c2ccc(C)o2)no1 (stereo unspecified)	-2.01%
N#Cc1c(NC(=O)CCCl)sc2c1CCCCC2	21.9% (active)
Cc1nn(CCOc2ccccc2)c(=O)n1-c1ccccc1F	49.6% (active)
CC(C)(c1ccccc1)c1ccc(OCCN2CCCC2)cc1	2.15%

SMILES	max response
Cn1c(CCCOc2ccc(Cl)cc2Cl)n[nH]c1=S	16.1% (active)
COC(=O)Cc1csc(/N=C/c2c(O)n(-c3cccc(C(F)(F)F)c3)c(=O)c3ccccc23)n1	-0.585%
CCCc1ccc(OCC(=O)NNC(=S)NC(=O)c2ccco2)cc1	-2.62%
Cc1ccc(C(c2nnnn2CS(=O)(=O)c2ccc(C)cc2)N2CCC(C)CC2)cc1 (stereo unspecified)	1.26%
CCCCn1c(N)c(N(CC)C(=O)c2ccccc2C(F)(F)F)c(=O)[nH]c1=O	-3.22%
CCCOc1ccc(/C=N/NC(=O)C2CC2)c(OCCC)c1	1.32%
CCCOc1ccc(NC(=O)C2OC3OC(C)(C)OC3C3OC(C)(C)OC23)cc1 (stereo unspecified)	10.8%
CCOC(=O)c1cnc(SCC(=O)Nc2ccccc2C(=O)OC)nc1N	-1.91%
CC(C)[C@H](NC(=O)N1CCn2c1nc1ccccc12)C(=O)NCCc1ccccc1	11.9%
Fc1ccc2[nH]c3c(N4CCN(Cc5ccc6c(c5)OCO6)CC4)ncnc3c2c1	-4.86%
Cn1c(SCC(=O)N2CCCC2)nnc1-c1ccc2c(c1)OCO2	18.9% (active)
O=[N+]([O-])c1ccccc1S(=O)(=O)Nc1cccc2cccnc12	10.3% and 10.1% and -3.71%
Cn1c2ccc(F)cc2c2nnc(NN)nc21	0.49%
Cc1cc(=O)n2nc(N3CCCC(C(=O)NCc4cccc(Cl)c4)C3)sc2n1 (stereo unspecified)	-3.8%
COc1cccc(NC(=O)C/C(C)=N/NC(=O)C2CCCCC2)c1	1.09%
CCc1ccc(NC(=O)c2ccc(Cn3cc([N+](=O)[O-])cn3)cc2)cc1	26.2% (active)
C[C@]1(C(=O)NCCc2c[nH]c3ccccc23)C=C[C@@H](Cc2ccccc2)N1C(=O)c1ccccc1	11.9%
CC(CCn1cccn1)NC(=O)CCc1nnc(CCc2ccccc2)o1 (stereo unspecified)	5.1%
CCCSc1nc2[nH]ncc2c(=O)[nH]1	-7.37%
COC(=O)c1ccccc1NC(=O)CSc1n[nH]c(-c2ccncc2)n1	-2.03%
O=C(CCN1C(=O)[C@@H]2Cc3ccccc3CN2C1=O)NCCc1ccccc1	-1.26%

SMILES	max response
Cc1ccc2[nH]cc(CCCN3C(=O)c4ccccc4C3=O)c2c1	10.1% (active)
O=C(Nc1ccc([N+](=O)[O-])cc1)OCCc1ccccn1	19% (active)
O=C(Cc1ccccn1)c1ccc(O)cc1O	-6.13%
C/C(=N\NS(=O)(=O)c1ccccc1)c1c(O)cc(C)oc1=O	3.15%
CCCCC(=O)NCc1ccc(F)cc1	-4.14%
COc1ccc(NC(=O)C2C3CCC(O3)C2C(=O)O)cc1OC (stereo unspecified)	-2.93%
Cc1ccc2c(c1)C1CN(C)CCC1N2S(=O)(=O)c1ccc(Oc2ccc([N+](=O)[O-])cc2)cc1 (stereo unspecified)	-3.12%
COc1ccc(C(=O)N2CCCCC2C(=O)Nc2ccc(-n3nc(C)cc3C)cc2)o1 (stereo unspecified)	-1.42%
Cc1ccc(/C([O-])=C(/C(=S)NCc2ccco2)[n+]2ccccc2)cc1[N+](=O)[O-]	-1.29%
O=c1[nH]c(CN2CCOCC2)nc2cc(Cl)ccc12	13% (active)
COc1ccc(C(=O)CSc2nccc(=O)[nH]2)cc1	8.3%
CCCc1nc2ccccc2c(=O)n1/N=C/c1ccc(O)c(O)c1	-1.03%
Cc1ccc2nc(SCc3cn4c(C)cc(C)nc4n3)[nH]c2c1	-4.98%
Cc1cc(NC(=O)Nc2c[nH]c(=O)[nH]c2=O)ccc1Br	9%
O=C(Nn1cnc2ccccc2c1=O)c1ccccc1	18%
Cc1cccc(C)c1NC(=O)C(Cl)C(=O)c1ccccc1 (stereo unspecified)	-3.97%
CCOC(=O)c1[nH]c2c(c1C)C(=O)CC(c1ccc(N(C)C)cc1)C2 (stereo unspecified)	25.5% (active)
CCN(CC)CCNC(=O)c1ccc(NS(=O)(=O)c2ccc3c(c2)OCCO3)cc1	2.7%
CC(CC(=O)N1CCN(S(=O)(=O)c2ccccc2)CC1)n1cncn1 (stereo unspecified)	-1.89%
